# Source: PubChem BioAssay (NCI)
# Compounds without any hit were thinned out: in the full panel of roughly 83,000, 20% have a hit.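 Testing used 96-well plates and a 48-hour single-concentration exposure. Example: -40 means 40% of the starting cells died.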 A number with no mark means an inactive call. Activity calls are given as the source filed them. How the source made its calls: active means growth percent below 10; inactive means the rest.
# How the values were obtained:
# Assay in all cases: NCI-60 one-dose screen, 48 h (100 = growth as untreated, 0 = no growth, -100 = all killed)
# Conditions in all cases: 10 µM unless noted
# SR leukemia = tested on: SR leukemia
# OVCAR-8 ovarian = tested on: OVCAR-8 ovarian
# OVCAR-5 ovarian = tested on: OVCAR-5 ovarian
# OVCAR-4 ovarian = tested on: OVCAR-4 ovarian
# SK-OV-3 ovarian = tested on: SK-OV-3 ovarian
# IGROV1 ovarian = tested on: IGROV1 ovarian
# OVCAR-3 ovarian = tested on: OVCAR-3 ovarian
# HS 578T breast = tested on: HS 578T breast
# NCI/ADR-RES ovarian = tested on: NCI/ADR-RES ovarian
# T-47D breast = tested on: T-47D breast
# BT-549 breast = tested on: BT-549 breast
# MDA-MB-435 melanoma = tested on: MDA-MB-435 melanoma
# SW-620 colon = tested on: SW-620 colon
# MCF7 breast = tested on: MCF7 breast
# HCT-116 colon = tested on: HCT-116 colon
# HCC-2998 colon = tested on: HCC-2998 colon
# KM12 colon = tested on: KM12 colon
SMILES,growth (SR leukemia),growth (OVCAR-8 ovarian),growth (OVCAR-5 ovarian),growth (OVCAR-4 ovarian),growth (SK-OV-3 ovarian),growth (IGROV1 ovarian),growth (OVCAR-3 ovarian),growth (HS 578T breast),growth (NCI/ADR-RES ovarian),growth (T-47D breast),growth (BT-549 breast),growth (MDA-MB-435 melanoma),growth (SW-620 colon),growth (MCF7 breast),growth (HCT-116 colon),growth (HCC-2998 colon),growth (KM12 colon)
COc1ccc(C(=O)N=Nc2c(O)n(C)c3ccccc23)cc1,80.5%,95.6%,105%,91.9%,87.2%,90.2%,104%,99.5%,91.5%,61.9%,103%,103%,97.3%,61.3%,99.7%,117%,95.5%
O=c1c2cccc(Cl)c2sc2c(NCCCNCCO)nc3ccccc3c12,-51.2% (active),27%,62.5%,11.1%,53.2%,15.3%,-7.4% (active),20.3%,38.4%,42.7%,80.1%,-87.1% (active),-97.6% (active),15.3%,-58.9% (active),-88% (active),-62.1% (active)
CCOC(=O)c1cnn2c3ccccc3n(S(=O)(=O)c3ccc(OC)cc3)c12,14%,27.5%,42.5%,71.4%,48.2%,28.6%,0.973% (active),37.3%,0.145% (active),71.8%,17.5%,2.91% (active),25.9%,18.5%,14.4%,16.9%,25.9%
Cc1cc(C)c(-c2c(N)cc(Br)cc2Br)c(N)c1,24.9%,83.8%,84.9%,74.3%,31.7%,63.9%,65%,66.4%,54.5%,54.6%,69.6%,-25.8% (active),48.5%,21.4%,23.5%,75.1%,40.5%
CCN(CC)CCCNc1nc2ccccc2c2c(=O)c3cc(Cl)ccc3sc12,-15.7% (active),61.5%,75.5%,45.1%,89.3%,50.7%,40.5%,64.3%,74.1%,61.3%,91.2%,-4.23% (active),14.3%,44.4%,20.2%,26.5%,27%
NCCCNc1nc2ccccc2c2c(=O)c3cc(F)cc(Cl)c3sc12,-17.3% (active),5.77% (active),96.6%,-65.3% (active),102%,80%,102%,88.3%,85.5%,88.4%,104%,26%,-49.3% (active),68.3%,-60.2% (active),84.3%,72.7%
CC([C@H]1CCC2C3CCC4C[C@@H](NC=O)CC[C@]4(C)C3CC[C@@]21C)N(C)C (stereo partly drawn),-38.7% (active),41.1%,67.8%,-18.6% (active),42.5%,25.6%,-34.3% (active),-2.92% (active),27.1%,-40.6% (active),30.7%,-46.1% (active),-71.5% (active),-23.1% (active),-66.2% (active),-67.2% (active),-21.1% (active)
O=c1cc(SCc2ccccc2)nc[nH]1,127%,117%,93.5%,117%,114%,111%,114%,119%,101%,114%,103%,106%,107%,101%,104%,112%,94.8%
COc1ccc(OC)c(/C=C2\Oc3cc(OCCN4CCC(Cc5ccccc5)CC4)ccc3C2=O)c1,2.46% (active),78%,92.1%,93.8%,93.3%,76.2%,89.8%,82.2%,80.2%,63.1%,89.8%,87.3%,74.5%,77.3%,73%,19.7%,92.9%
